The text below walks through data of the supplement of paper PMC10849652.

About 7,900 targets were measured; listed, in parts, are those with a hit and a random draw of the rest. About 0.6% of all pairs of compound and target were hits.

Chain of UniProt P41440 (P41440 whole entry, looked up): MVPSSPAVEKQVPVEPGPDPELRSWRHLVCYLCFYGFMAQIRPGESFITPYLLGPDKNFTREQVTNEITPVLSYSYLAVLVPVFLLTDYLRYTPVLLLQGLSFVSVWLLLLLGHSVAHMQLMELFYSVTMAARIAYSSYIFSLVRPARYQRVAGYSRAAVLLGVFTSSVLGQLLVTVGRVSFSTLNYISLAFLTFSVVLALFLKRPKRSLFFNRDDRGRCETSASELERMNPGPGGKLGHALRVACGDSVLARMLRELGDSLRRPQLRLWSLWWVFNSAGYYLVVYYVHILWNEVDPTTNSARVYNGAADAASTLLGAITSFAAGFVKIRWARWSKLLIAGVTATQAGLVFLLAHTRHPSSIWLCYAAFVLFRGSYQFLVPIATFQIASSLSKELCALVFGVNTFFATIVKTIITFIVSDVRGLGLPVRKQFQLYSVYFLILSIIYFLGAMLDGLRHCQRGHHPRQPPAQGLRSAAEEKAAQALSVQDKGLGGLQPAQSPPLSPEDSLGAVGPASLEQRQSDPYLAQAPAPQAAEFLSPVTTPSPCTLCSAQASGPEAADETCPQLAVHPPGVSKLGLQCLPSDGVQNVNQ
Chain of UniProt Q9BUV8 (Q9BUV8 whole entry, looked up): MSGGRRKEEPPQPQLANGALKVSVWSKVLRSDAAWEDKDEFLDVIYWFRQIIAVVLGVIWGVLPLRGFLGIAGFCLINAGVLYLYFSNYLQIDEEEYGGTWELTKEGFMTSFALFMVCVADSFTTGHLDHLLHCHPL
Chain of UniProt Q7Z6E9 (Q7Z6E9 whole entry, looked up): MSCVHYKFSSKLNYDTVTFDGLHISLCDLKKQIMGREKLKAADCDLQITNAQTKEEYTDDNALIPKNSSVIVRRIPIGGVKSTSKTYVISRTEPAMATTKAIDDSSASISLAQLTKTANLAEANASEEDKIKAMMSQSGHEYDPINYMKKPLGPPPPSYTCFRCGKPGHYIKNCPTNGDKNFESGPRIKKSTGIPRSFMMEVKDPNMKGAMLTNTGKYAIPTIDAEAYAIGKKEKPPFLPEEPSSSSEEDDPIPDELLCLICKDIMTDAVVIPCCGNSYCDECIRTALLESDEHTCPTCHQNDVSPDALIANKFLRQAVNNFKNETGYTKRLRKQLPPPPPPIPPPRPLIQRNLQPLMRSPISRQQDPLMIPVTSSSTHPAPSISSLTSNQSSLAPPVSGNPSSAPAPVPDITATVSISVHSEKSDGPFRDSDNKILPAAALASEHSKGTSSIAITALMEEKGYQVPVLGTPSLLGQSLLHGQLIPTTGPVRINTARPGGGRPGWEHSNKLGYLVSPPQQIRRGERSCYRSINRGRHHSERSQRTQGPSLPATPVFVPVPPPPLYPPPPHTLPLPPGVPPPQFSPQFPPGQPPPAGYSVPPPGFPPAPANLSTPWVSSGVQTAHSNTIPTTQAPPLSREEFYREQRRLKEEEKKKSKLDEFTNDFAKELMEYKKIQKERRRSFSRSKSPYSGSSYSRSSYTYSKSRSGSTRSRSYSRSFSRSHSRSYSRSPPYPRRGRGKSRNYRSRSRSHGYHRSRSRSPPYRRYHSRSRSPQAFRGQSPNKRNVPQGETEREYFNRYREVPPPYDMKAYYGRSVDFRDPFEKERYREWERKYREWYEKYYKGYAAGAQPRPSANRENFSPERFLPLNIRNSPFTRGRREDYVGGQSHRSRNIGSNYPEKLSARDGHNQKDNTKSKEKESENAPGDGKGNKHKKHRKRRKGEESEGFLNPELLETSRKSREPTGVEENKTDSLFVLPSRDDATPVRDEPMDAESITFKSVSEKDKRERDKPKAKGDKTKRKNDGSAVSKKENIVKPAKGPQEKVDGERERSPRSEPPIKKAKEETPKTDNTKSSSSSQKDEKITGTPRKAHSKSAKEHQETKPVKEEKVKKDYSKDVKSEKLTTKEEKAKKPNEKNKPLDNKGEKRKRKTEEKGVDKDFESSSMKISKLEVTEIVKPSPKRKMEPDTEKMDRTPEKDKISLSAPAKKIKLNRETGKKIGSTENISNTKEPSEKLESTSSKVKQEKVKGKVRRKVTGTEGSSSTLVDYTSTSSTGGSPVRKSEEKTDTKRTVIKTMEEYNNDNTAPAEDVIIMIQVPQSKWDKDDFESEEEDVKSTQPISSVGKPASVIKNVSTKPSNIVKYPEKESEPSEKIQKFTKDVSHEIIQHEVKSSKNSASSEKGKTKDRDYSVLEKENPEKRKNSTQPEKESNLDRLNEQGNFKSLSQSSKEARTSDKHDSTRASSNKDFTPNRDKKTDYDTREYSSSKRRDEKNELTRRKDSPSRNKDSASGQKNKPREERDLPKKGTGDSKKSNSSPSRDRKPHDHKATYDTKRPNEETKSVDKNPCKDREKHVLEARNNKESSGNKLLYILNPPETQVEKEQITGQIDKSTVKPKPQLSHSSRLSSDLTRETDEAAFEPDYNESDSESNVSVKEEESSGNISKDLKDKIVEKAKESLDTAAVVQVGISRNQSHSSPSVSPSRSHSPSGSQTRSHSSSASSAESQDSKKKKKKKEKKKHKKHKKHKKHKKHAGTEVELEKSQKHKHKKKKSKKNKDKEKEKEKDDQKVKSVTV
Chain of UniProt Q8IZQ5 (Q8IZQ5 whole entry, looked up): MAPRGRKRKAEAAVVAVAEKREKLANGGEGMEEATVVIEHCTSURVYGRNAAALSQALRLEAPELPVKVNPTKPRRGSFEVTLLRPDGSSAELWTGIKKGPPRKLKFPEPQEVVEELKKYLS
Chain of UniProt Q06609 (Q06609 whole entry, looked up): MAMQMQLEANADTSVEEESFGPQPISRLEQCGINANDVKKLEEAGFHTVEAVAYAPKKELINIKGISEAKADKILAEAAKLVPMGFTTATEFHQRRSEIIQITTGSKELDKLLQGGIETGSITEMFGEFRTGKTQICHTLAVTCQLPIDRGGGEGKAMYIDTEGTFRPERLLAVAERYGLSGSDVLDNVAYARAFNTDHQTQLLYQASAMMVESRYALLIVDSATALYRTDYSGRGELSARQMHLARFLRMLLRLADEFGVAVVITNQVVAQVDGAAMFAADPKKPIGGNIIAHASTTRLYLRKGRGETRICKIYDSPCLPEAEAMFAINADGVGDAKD
Chain of UniProt O15127 (O15127 whole entry, looked up): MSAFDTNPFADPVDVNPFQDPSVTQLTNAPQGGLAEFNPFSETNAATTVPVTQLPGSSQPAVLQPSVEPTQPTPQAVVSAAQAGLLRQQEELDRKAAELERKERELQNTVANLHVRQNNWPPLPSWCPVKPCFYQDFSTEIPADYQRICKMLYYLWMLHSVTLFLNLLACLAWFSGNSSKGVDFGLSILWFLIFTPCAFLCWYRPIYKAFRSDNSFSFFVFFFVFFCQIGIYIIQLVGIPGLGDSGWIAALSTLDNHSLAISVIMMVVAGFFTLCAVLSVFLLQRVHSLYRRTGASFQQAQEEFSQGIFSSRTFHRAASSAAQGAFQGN
Chain of UniProt P35244 (P35244 whole entry, looked up): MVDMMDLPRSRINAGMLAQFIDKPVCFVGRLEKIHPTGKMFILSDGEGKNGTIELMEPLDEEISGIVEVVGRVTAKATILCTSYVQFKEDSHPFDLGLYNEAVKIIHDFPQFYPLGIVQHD
Chain of UniProt Q96EU6 (Q96EU6 whole entry, looked up): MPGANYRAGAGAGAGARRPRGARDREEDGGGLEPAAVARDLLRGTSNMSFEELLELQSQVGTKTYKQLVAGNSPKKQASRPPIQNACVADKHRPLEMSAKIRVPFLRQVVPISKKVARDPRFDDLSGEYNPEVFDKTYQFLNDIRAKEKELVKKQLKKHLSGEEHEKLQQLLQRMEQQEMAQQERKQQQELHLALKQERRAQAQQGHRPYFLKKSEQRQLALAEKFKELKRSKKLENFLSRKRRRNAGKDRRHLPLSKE
Chain of UniProt Q9BQY4 (Q9BQY4 whole entry, looked up): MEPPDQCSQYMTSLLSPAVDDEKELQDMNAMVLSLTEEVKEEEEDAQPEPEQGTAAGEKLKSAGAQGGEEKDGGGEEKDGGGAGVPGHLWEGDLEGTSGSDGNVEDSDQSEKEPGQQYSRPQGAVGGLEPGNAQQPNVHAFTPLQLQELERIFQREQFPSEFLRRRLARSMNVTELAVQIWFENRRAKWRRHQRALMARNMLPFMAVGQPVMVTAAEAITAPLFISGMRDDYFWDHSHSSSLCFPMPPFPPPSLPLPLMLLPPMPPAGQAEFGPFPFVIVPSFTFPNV
Chain of UniProt Q9UKL0 (Q9UKL0 whole entry, looked up): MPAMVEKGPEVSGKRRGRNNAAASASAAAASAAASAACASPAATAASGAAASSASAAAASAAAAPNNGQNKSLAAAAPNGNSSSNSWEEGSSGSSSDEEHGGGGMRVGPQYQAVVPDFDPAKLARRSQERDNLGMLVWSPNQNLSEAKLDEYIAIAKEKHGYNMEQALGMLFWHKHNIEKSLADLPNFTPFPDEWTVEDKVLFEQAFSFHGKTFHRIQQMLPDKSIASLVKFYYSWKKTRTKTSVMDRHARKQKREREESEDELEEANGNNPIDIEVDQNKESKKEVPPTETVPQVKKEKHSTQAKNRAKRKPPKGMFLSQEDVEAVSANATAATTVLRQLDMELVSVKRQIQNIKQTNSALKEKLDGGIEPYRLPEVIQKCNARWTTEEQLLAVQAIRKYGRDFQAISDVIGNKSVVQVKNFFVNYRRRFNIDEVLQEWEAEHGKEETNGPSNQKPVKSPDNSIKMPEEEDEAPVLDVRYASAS
Chain of UniProt Q7L099 (Q7L099 whole entry, looked up): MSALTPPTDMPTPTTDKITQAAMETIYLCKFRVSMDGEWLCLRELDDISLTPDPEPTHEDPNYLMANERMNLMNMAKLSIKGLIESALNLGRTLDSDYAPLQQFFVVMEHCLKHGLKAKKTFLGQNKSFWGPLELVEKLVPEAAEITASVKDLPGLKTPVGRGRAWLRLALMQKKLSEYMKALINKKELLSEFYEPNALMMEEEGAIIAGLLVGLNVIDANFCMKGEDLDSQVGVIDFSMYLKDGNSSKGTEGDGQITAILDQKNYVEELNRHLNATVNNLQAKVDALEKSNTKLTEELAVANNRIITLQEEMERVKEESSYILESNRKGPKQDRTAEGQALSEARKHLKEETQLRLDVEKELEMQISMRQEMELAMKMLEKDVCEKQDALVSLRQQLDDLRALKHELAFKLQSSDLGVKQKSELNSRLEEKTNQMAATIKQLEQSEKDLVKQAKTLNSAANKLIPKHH

Compound in one assay: CC1=C(C=C(C=C1)NC(=O)C2=CC(=CC=C2)C(C)(C)C#N)NC3=CC4=C(C=C3)N=CN(C4=O)C
Nature of the assay: log2 fold change, soluble protein after heating vs DMSO (PISA); higher = thermal stabilisation; K562 cells, 10 uM, 30 min; active = over 0.2 and 3.5 SD of the protein, either way, in both replicates (recomputed). A digest of the protocol: (§1)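 Values are thermal stability changes relative to control samples and are taken from duplicates. They are stated as log2 fold changes. Before quantification by TMTpro 16plex LC-MS/MS with equalised channel sums, K562 cells at 2×10^6 cells/mL were treated with 10 μM compound for 30 min, heated in aliquots for 3 min across 48°C-58°C, pooled, extracted in PBS with 0.5% NP-40 at 4°C, and centrifuged at 21,000xg for 90 min to give the soluble supernatant.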
Turning to RARS2 (UniProt Q5T160), the log2 fold change is 0.018 (inactive).
Same read-out and setting: to RRP36 (UniProt Q96EU6) belongs 0.001 (inactive); to RCOR1 (UniProt Q9UKL0), -0.061 (inactive); to RBM48 isoform 2 (UniProt Q5RL73), -0.708 (active).
The same measure, in the same setting: to RPS18 (UniProt P62269) belongs -0.014 (inactive); to RPA3 (UniProt P35244), 0.076 (inactive); to RPS6KA3 (UniProt P51812), -0.072 (inactive).
The same measure, in the same setting: the same measure for RHOXF2 (UniProt Q9BQY4): -0.03 (inactive); for SCAMP2 (UniProt O15127): -0.032 (inactive); for SAMD4B (UniProt Q5PRF9): -0.501 (active).
Consider RAD50, A0A494C0Y7, for which the log2 fold change was -0.005 (inactive).
As to RNF167 (UniProt Q9H6Y7), the log2 fold change is 0.037 (inactive).
The same measure, in the same setting: the same measure for SLC19A1 (UniProt P41440): 0.112 (inactive); for SH2D1B (UniProt O14796): -0.781 (inactive).
As for RHOA (UniProt P61586), the log2 fold change is 0.015 (inactive).
RNPEP (UniProt Q9H4A4): the log2 fold change is 0.032 (inactive).
Consider RAB3IL1 (UniProt E9PK89), for which the log2 fold change is -0.069 (inactive).
Take RDH10 (UniProt Q8IZV5): the log2 fold change was 0.004 (inactive).
Take RAF1 isoform 2 (UniProt P04049): the log2 fold change is 0.317 (inactive).
Take RBBP6 (UniProt Q7Z6E9): the log2 fold change was -0.108 (inactive).
On the same count and under the same terms, to ROCK1 (UniProt Q13464) belongs 0.003 (inactive); to RUFY1 (UniProt Q96T51), 0.013 (inactive); to SCAMP2 (UniProt H3BUB6), -0.349 (inactive).
For the target RAD51 (UniProt Q06609), the log2 fold change is -0.012 (inactive).
For SERINC1 (UniProt Q9NRX5), the log2 fold change was 0.044 (inactive).
Consider SCO2 (UniProt O43819), for which the log2 fold change was -0.487 (active).
Regarding SELENOH (UniProt Q8IZQ5), the log2 fold change is 0.09 (inactive).
For RPS25 (UniProt P62851), the log2 fold change is 0.009 (inactive).
Consider RTF2 (UniProt Q9BY42), for which the log2 fold change was 0 (inactive).
Regarding RAB5IF isoform 5 (UniProt Q9BUV8), the log2 fold change was 0.044 (inactive).
With SIK3 (UniProt H0Y4E8), the log2 fold change was 0.017 (inactive).
On to RPAIN isoform 8 (UniProt Q86UA6), for which the log2 fold change is 0.009 (inactive).
For RUFY3 isoform 3 (UniProt Q7L099), the log2 fold change is -0.085 (inactive).
Consider RCOR3 isoform 3 (UniProt Q9P2K3), for which the log2 fold change is -0.12 (inactive).

Compound in another assay: CC1=C(C=C(C=C1)NC(=O)C2=CC(=CC=C2)N(C)C)NC(=O)C3=CC=C(C=C3)O
The description is as above. A digest of the protocol: as §1
RARS2 (UniProt Q5T160): the log2 fold change was 0.033 (inactive).
As to RRP36 (UniProt Q96EU6), the log2 fold change is -0.168 (inactive).
Regarding RCOR1 (UniProt Q9UKL0), the log2 fold change is -0.089 (inactive).
Consider RBM48 isoform 2 (UniProt Q5RL73), for which the log2 fold change was -0.13 (inactive).
On to RPS18 (UniProt P62269), for which the log2 fold change was 0 (inactive).
RPA3 (UniProt P35244): the log2 fold change is -0.059 (inactive).
As to RPS6KA3 (UniProt P51812), the log2 fold change is -0.157 (inactive).
Consider RHOXF2 (UniProt Q9BQY4), for which the log2 fold change is 0.034 (inactive).
With SCAMP2 (UniProt O15127), the log2 fold change was -0.032 (inactive).
Still for that read-out and setting: to SAMD4B (UniProt Q5PRF9) belongs -0.02 (inactive).
RAD50, A0A494C0Y7: the log2 fold change was -0.03 (inactive).
The same measure, in the same setting: to RNF167 (UniProt Q9H6Y7) belongs 0.008 (inactive).
In the case of SLC19A1 (UniProt P41440), the log2 fold change is -0.054 (inactive).
Regarding SH2D1B (UniProt O14796), the log2 fold change is 0.013 (inactive).
For the target RHOA (UniProt P61586), the log2 fold change is -0.073 (inactive).
In the case of RNPEP (UniProt Q9H4A4), the log2 fold change is -0.024 (inactive).
As for RAB3IL1 (UniProt E9PK89), the log2 fold change was -0.037 (inactive).
RDH10 (UniProt Q8IZV5): the log2 fold change was -0.034 (inactive).
Still for that read-out and setting: to RAF1 isoform 2 (UniProt P04049) belongs 0.056 (inactive); to RBBP6 (UniProt Q7Z6E9), 0.119 (inactive); to ROCK1 (UniProt Q13464), -0.073 (inactive).
Take RUFY1 (UniProt Q96T51): the log2 fold change was -0.011 (inactive).
Take SCAMP2 (UniProt H3BUB6): the log2 fold change was 0.043 (inactive).
For RAD51 (UniProt Q06609), the log2 fold change is -0.017 (inactive).
Same read-out and setting: the same measure for SERINC1 (UniProt Q9NRX5): -0.048 (inactive); for SCO2 (UniProt O43819): -0.079 (inactive); for SELENOH (UniProt Q8IZQ5): -0.011 (inactive).
Regarding RPS25 (UniProt P62851), the log2 fold change was 0 (inactive).
As for RTF2 (UniProt Q9BY42), the log2 fold change was -0.028 (inactive).
Same read-out and setting: to RAB5IF isoform 5 (UniProt Q9BUV8) belongs 0.01 (inactive).
With SIK3 (UniProt H0Y4E8), the log2 fold change was 0.18 (inactive).
Turning to RPAIN isoform 8 (UniProt Q86UA6), the log2 fold change is 0.038 (inactive).
On the same count and under the same terms, to RUFY3 isoform 3 (UniProt Q7L099) belongs -0.068 (inactive); to RCOR3 isoform 3 (UniProt Q9P2K3), -0.046 (inactive).

Compound in another assay: CC1=CC=C(C=C1)SC2=C3C=C(SC3=CN=C2)C(=O)N
Described as above. In a few lines:
as §1
As for RARS2 (UniProt Q5T160), the log2 fold change is 0.056 (inactive).
On to RRP36 (UniProt Q96EU6), for which the log2 fold change was -0.045 (inactive).
As for RCOR1 (UniProt Q9UKL0), the log2 fold change was 0.037 (inactive).
Regarding RBM48 isoform 2 (UniProt Q5RL73), the log2 fold change is -0.009 (inactive).
As to RPS18 (UniProt P62269), the log2 fold change was -0.049 (inactive).
In the case of RPA3 (UniProt P35244), the log2 fold change is 0.111 (inactive).
With RPS6KA3 (UniProt P51812), the log2 fold change is 0.021 (inactive).
RHOXF2 (UniProt Q9BQY4): the log2 fold change is -0.037 (inactive).
Take SCAMP2 (UniProt O15127): the log2 fold change is 0.046 (inactive).
As to SAMD4B (UniProt Q5PRF9), the log2 fold change is 0 (inactive).
For the target RAD50, A0A494C0Y7, the log2 fold change was -0.063 (inactive).
Take RNF167 (UniProt Q9H6Y7): the log2 fold change was -0.041 (inactive).
Turning to SLC19A1 (UniProt P41440), the log2 fold change was -0.019 (inactive).
In the case of SH2D1B (UniProt O14796), the log2 fold change is -0.01 (inactive).
Same read-out and setting: the same measure for RHOA (UniProt P61586): 0.047 (inactive); for RNPEP (UniProt Q9H4A4): 0.002 (inactive); for RAB3IL1 (UniProt E9PK89): 0 (inactive).
For RDH10 (UniProt Q8IZV5), the log2 fold change was 0.047 (inactive).
With RAF1 isoform 2 (UniProt P04049), the log2 fold change was 0.078 (inactive).
Still for that read-out and setting: the same measure for RBBP6 (UniProt Q7Z6E9): 0.03 (inactive).
Regarding ROCK1 (UniProt Q13464), the log2 fold change was -0.016 (inactive).
Consider RUFY1 (UniProt Q96T51), for which the log2 fold change is -0.022 (inactive).
SCAMP2 (UniProt H3BUB6): the log2 fold change is -0.166 (inactive).
In the case of RAD51 (UniProt Q06609), the log2 fold change is -0.042 (inactive).
As for SERINC1 (UniProt Q9NRX5), the log2 fold change was 0.372 (inactive).
For the target SCO2 (UniProt O43819), the log2 fold change was 0.029 (inactive).
Consider SELENOH (UniProt Q8IZQ5), for which the log2 fold change is 0.023 (inactive).
RPS25 (UniProt P62851): the log2 fold change is -0.03 (inactive).
Same read-out and setting: the same measure for RTF2 (UniProt Q9BY42): 0.019 (inactive); for RAB5IF isoform 5 (UniProt Q9BUV8): -0.042 (inactive); for SIK3 (UniProt H0Y4E8): -0.062 (inactive).
Same read-out and setting: to RPAIN isoform 8 (UniProt Q86UA6) belongs -0.098 (inactive); to RUFY3 isoform 3 (UniProt Q7L099), 0.016 (inactive).
Turning to RCOR3 isoform 3 (UniProt Q9P2K3), the log2 fold change is 0.051 (inactive).
